# Test results reported in PubChem BioAssay (NCI).
# “And” between values parts separate entries of the source, which are not always exact repeats. Identical values can stand only once. Compounds without any hit were thinned out: in the full panel of roughly 83,000, 20% have a hit.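 Negative percent growth values reflect cell death: -40 means 40% of the cells present at the start died, and -100 means all died.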 The source made the active and inactive calls. Rule for the calls: active = growth percent below 10; inactive = the rest.
# Tests used:
# Assay in all cases: NCI-60 one-dose screen, 48 h (100 = growth as untreated, 0 = no growth, -100 = all killed)
# Conditions in all cases: 10 µM unless noted
# [1] = tested on: SK-MEL-2 melanoma
# [2] = tested on: EKVX NSCLC
# [3] = tested on: SN12C renal
# [4] = tested on: UO-31 renal
# [5] = tested on: TK-10 renal
# [6] = tested on: ACHN renal
# [7] = tested on: CAKI-1 renal
# [8] = tested on: A498 renal
# [9] = tested on: CCRF-CEM leukemia
# [10] = tested on: MOLT-4 leukemia
# [11] = tested on: SR leukemia
# [12] = tested on: RPMI-8226 leukemia
# [13] = tested on: OVCAR-8 ovarian
# [14] = tested on: OVCAR-5 ovarian
# [15] = tested on: OVCAR-4 ovarian
# [16] = tested on: SK-OV-3 ovarian
# [17] = tested on: IGROV1 ovarian
# [18] = tested on: OVCAR-3 ovarian
# [19] = tested on: HS 578T breast
# [20] = tested on: NCI/ADR-RES ovarian
Structure (SMILES),growth [1],growth [2],growth [3],growth [4],growth [5],growth [6],growth [7],growth [8],growth [9],growth [10],growth [11],growth [12],growth [13],growth [14],growth [15],growth [16],growth [17],growth [18],growth [19],growth [20]
CCc1c2c(nc3ccc(OCc4ccc(B5OC(C)(C)C(C)(C)O5)cc4)cc13)-c1cc3c(c(=O)n1C2)COC(=O)[C@]3(O)CC,20.4% (inactive),35% (inactive),3.16% (active),-13.2% (active),39.5% (inactive),-9.99% (active),-1.75% (active),-40.3% (active),8.7% (active),8.97% (active),11.8% (inactive),10.4% (inactive),10.6% (inactive),10% (inactive),23.7% (inactive),-1.58% (active),12.8% (inactive),0.732% (active),38.4% (inactive),0.929% (active)
N=C1/C(=C2\NC3C=CC=CC3S2)C(c2ccc(Cl)cc2)C2C(=O)N(c3ccccc3)C(=S)N12 (stereo not given),107% (inactive),104% (inactive),99.7% (inactive),81.6% (inactive),123% (inactive),103% (inactive),99.6% (inactive),116% (inactive),101% (inactive),88.3% (inactive),105% (inactive),103% (inactive),99.1% (inactive),106% (inactive),101% (inactive),105% (inactive),92.8% (inactive),106% (inactive),99.2% (inactive),95.8% (inactive)
CN1CCN(C(=O)OCc2nc3c(N4CCOCC4)nc(Cl)nc3n2C)CC1,-57.4% (active),-43.6% (active),-75.1% (active),-100% (active),-78% (active),-94.5% (active),-75.2% (active),-15.5% (active),-6.96% (active),-24.8% (active),-28% (active),-28.2% (active),-80.3% (active),-73.7% (active),-39.5% (active),69.9% (inactive),-95.4% (active),-80.4% (active),-31.2% (active),-1.09% (active)
COc1ccc(/C=N/NC(=O)CN2CCN(c3cc4c(cc3F)c(=O)c(C(=O)O)cn4C3CC3)CC2)cc1O,94.1% (inactive),112% (inactive),99.1% (inactive),94.6% (inactive),89.6% (inactive),106% (inactive),111% (inactive),104% (inactive),92.7% (inactive),82.7% (inactive),80.2% (inactive),92.3% (inactive),95.1% (inactive),108% (inactive),108% (inactive),108% (inactive),95.5% (inactive),103% (inactive),96.8% (inactive),106% (inactive)
CON1CCC[C@]2(C)[C@H]3CC[C@@H]4[C@H]5[C@@H](O)C(C)(C)CC[C@]5(CO)CC[C@@]4(C)[C@]3(C)CC[C@H]2C1(C)C,103% (inactive),98.1% (inactive),93.1% (inactive),95.2% (inactive),105% (inactive),107% (inactive),97.4% (inactive),114% (inactive),94.5% (inactive),83.7% (inactive),88.4% (inactive),89.1% (inactive),95.2% (inactive),102% (inactive),100% (inactive),90.1% (inactive),103% (inactive),104% (inactive),108% (inactive),111% (inactive)
COc1cc(F)c(/C=C/c2cc(/C=C/c3cc(OC)c(OC)cc3F)n(-c3cc(F)cc(F)c3)n2)cc1OC,59.5% (inactive),57.7% (inactive),72.5% (inactive),85.4% (inactive),68.9% (inactive),117% (inactive),98.5% (inactive),92.4% (inactive),51.9% (inactive),71.5% (inactive),8.98% (active),18% (inactive),36.6% (inactive),51.4% (inactive),49.9% (inactive),108% (inactive),88.6% (inactive),24.2% (inactive),38% (inactive),12% (inactive)
O=C(NNc1ccccc1)c1ncc[nH]1,78.2% (inactive),60.2% (inactive),72% (inactive),12.3% (inactive),77.9% (inactive),14.5% (inactive),3.43% (active),98.3% (inactive),32.7% (inactive),27.3% (inactive),104% (inactive),53.5% (inactive),80.9% (inactive),65.3% (inactive),48.4% (inactive),81.2% (inactive),71.1% (inactive),64.3% (inactive),89.2% (inactive),78.6% (inactive)
O=C(Nc1cc(C(F)(F)F)cc(C(F)(F)F)c1)c1cc(Cl)ccc1O,-40.3% (active),1.8% (active) and 3.4% (active),-4.82% (active) and -10.6% (active),-64.4% (active) and -19.6% (active),-8.88% (active) and 5.69% (active),-14% (active) and 2.27% (active),-20.5% (active) and -23.8% (active),-44.7% (active) and -69.3% (active),-12.3% (active) and -10.4% (active),-38.9% (active) and -44.7% (active),-8.27% (active),-31.5% (active) and -35.6% (active),-37.8% (active) and 3.24% (active),27.2% (inactive) and 23.1% (inactive),24.8% (inactive) and 20.3% (inactive),-56.9% (active) and 1.67% (active),4.82% (active) and 9.9% (active),19.3% (inactive) and 2.52% (active),-8.03% (active),-1.25% (active) and 2.06% (active)
Cc1ccc(-c2nc([P+](c3ccccc3)(c3ccccc3)c3ccccc3)c(Nc3ccccc3)o2)cc1,-58.8% (active),-2.84% (active),2.84% (active),-23.5% (active),8.06% (active),-11.6% (active),-27.8% (active),-37.9% (active),0.282% (active),-9.22% (active),-27.1% (active),-50.4% (active),-21.5% (active),8.46% (active),-5.24% (active),-9.23% (active),15% (inactive),-12.1% (active),-31.1% (active),-3.38% (active)
O=C(NCCCN1CCCCC1)c1ccc(-c2nc3ccc4[nH]ncc4c3c3c2CCCC3)cc1,81.4% (inactive),67.4% (inactive),50.4% (inactive),54.4% (inactive),43.7% (inactive),27.4% (inactive),10.9% (inactive),-10% (active),21.6% (inactive),18.4% (inactive),-18.3% (active),29.9% (inactive),62% (inactive),94.6% (inactive),54.3% (inactive),24.9% (inactive),29.2% (inactive),67.5% (inactive),14.4% (inactive),85.2% (inactive)
CCNC(=S)n1nc(SC)c(C(=O)OCC)c1N,105% (inactive),101% (inactive),97.6% (inactive),77.8% (inactive),106% (inactive),96.7% (inactive),86.7% (inactive),97.5% (inactive),106% (inactive),81.3% (inactive),89.2% (inactive),110% (inactive),110% (inactive),84.8% (inactive),96.7% (inactive),94% (inactive),90.6% (inactive),97.7% (inactive),110% (inactive),94.8% (inactive)
O=C1CCc2c(sc3[nH]c(=S)n(Cc4ccc(Cl)cc4)c(=O)c23)C1,-20.9% (active),-2.48% (active),5.94% (active),-6.54% (active),15.3% (inactive),6.08% (active),3.79% (active),-2.71% (active),-9.46% (active),18% (inactive),17.9% (inactive),-25.5% (active),7.83% (active),11.7% (inactive),12.4% (inactive),-10.1% (active),23.3% (inactive),6.66% (active),5.06% (active),-0.97% (active)
Nc1ccc(/C=N/Nc2ccnc3c(N)cccc23)c2cccnc12,87.9% (inactive),32.2% (inactive),71.1% (inactive),-58.8% (active),-43.1% (active),-87.7% (active),31.9% (inactive),77% (inactive),-25.6% (active),-37.5% (active),-28.2% (active),-30.3% (active),-30% (active),13.9% (inactive),-51.4% (active),97.2% (inactive),88.4% (inactive),-85.5% (active),-17% (active),9.25% (active)
CC(=O)N1N=C(c2ccc(Nc3nc(Nc4ccc(F)cc4)nc(Nc4ccc(Cl)cc4)n3)cc2)CC1c1ccc(N(C)C)cc1 (stereo not given),30.8% (inactive),43.1% (inactive),66% (inactive),50.8% (inactive),50.5% (inactive),61.8% (inactive),35.3% (inactive),68.4% (inactive),-27.6% (active),29.4% (inactive),-9.66% (active),55% (inactive),40.2% (inactive),65.9% (inactive),47.8% (inactive),85.1% (inactive),60.8% (inactive),63.5% (inactive),24.6% (inactive),48.3% (inactive)
